# Data as given in PubChem BioAssay.
# For some assays here: Potency and affinity values are given separately. Records with an inconclusive call do not appear. Unmarked numbers belong to inactive results. The list shows a part of the results. Entries that show only a call come without a potency. Activity calls are given as the source filed them.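 Rule for the calls, unless noted: active = signal drop whose fitted half-maximal concentration is at most twice the top valid dose, in every test run; inconclusive = mixed calls across runs, poor fit, or flat 30 to 70% inhibition; inactive = wrong direction, flat within 30%, or potency beyond limit.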
# Legend:
# [1] = inhibitors of PAX8-driven TPO luciferase reporter, dose response, RMG-I cells, cherry-pick (AID 687027;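 active = every replicate test run called active, with the signal dropping as expected and potency within twice the top valid dose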)
# [2] = inhibitors of CMV-promoter luciferase reporter, dose response, counter-screen for Pax8 inhibitor project, cell-based, HEK293, luminescence, dry powder (AID 743020;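 active = signal-lowering compounds whose fitted half-maximal concentration is at or below twice the top tested dose in every run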;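 note: HEK293 cells stably expressing the CMV luciferase reporter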)
# [3] = non-specific cell cytotoxicity, dose response, cytotoxicity control for PAX8 inhibitor project, plate reader, dry powder samples (AID 743021; call rule not given here)
# [4] = cytotoxicity in PAX8-dependent RMG-1 cells, dose response, cell-based, cherry-pick (AID 687029);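 note: cells exposed to compound for 96 hours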
# [5] = cytotoxicity in IOSE-T80 ovarian epithelial cells, dose response, selectivity assay for PAX8 inhibitor project, cell-based, cherry-pick (AID 687032;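 active = fitted half-maximal concentration for viability loss no higher than twice the top valid dose, in every repeat run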;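 note: cells exposed to compound for 96 h before reading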)
# [6] = IGROV1 ovarian cancer cell cytotoxicity, dose response, PAX8 inhibitor project, plate reader, dry powder samples (AID 743043; call rule not given here;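 note: more negative means fewer viable cells or more cytotoxicity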)
# [7] = NIH:OVCAR-3 ovarian cancer cell cytotoxicity, dose response, PAX8 inhibitor project, plate reader, dry powder samples (AID 743044; call rule not given here); conditions: max activity: at 35 µM, hits give low values unless noted
# [8] = IOSE-T80 ovarian epithelial cell cytotoxicity, dose response, cytotoxicity control for PAX8 inhibitor project, plate reader, dry powder samples (AID 743045; call rule not given here;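 note: more negative values mean more cell killing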)
# [9] = A2780 ovarian cancer cell cytotoxicity, dose response, cytotoxicity control, plate reader, dry powder samples (AID 743046; call rule not given here)
# [10] = cytotoxicity in OVCAR8 ovarian cancer cells, dose response, PAX8 project, cell-based, plate reader, dry powder samples (AID 743197; call rule not given here)
# [11] = DNA binders by acridine orange displacement, dose response, counter-screen for EWS/Fli inhibitor project, biochemical, fluorescence polarization, cherry-pick (AID 720586;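 active = fitted curve reaches a 35% signal fall AC35 below twice the sample's top valid tested dose, actives reach about 48 µM in these data; inactive = the rest, including activity in the rising direction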;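 note: lower polarization ratio signals compound binding to DNA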)
smiles,measurement,setting,value
CCCCn1c(O)c(N=NC(=O)Cn2c(C(F)(F)F)nc3ccccc32)c2ccccc21,outcome,[1],inactive
same,outcome,[2],inactive
same,outcome,[3],inactive
COc1cccc(CC(=O)Nc2nc3c(s2)C(=O)CC(C)(C)C3)c1,outcome,[1],inactive
same,outcome,[2],inactive
O=C(O)c1ccc(N/N=C/c2ccc3c(c2)OCO3)cc1,outcome,[4],inactive
CCOc1ccc2nc(N/C(N)=N/C(=S)Nc3ccc(C)c(C)c3)nc(C)c2c1,outcome,[1],inactive
same,outcome,[2],inactive
same,outcome,[3],inactive
COC1=CC(=O)c2c(ccc3ncnc(N)c23)C1=O,outcome,[4],inactive
Cc1cc(CN(C)C(=O)c2cc(COc3ccc4ncccc4c3)on2)on1,outcome,[1],inactive
same,outcome,[2],inactive
same,outcome,[3],inactive
CCN1CCN(Cc2ccc(NC(=O)c3ccc(C)c(NC(=O)c4c[nH]c5cc(C(F)(F)F)ccc5c4=O)c3)cc2C(F)(F)F)CC1,outcome,[4],inactive
C[C@@H]1CN([C@@H](C)CO)S(=O)(=O)c2ccc(C#Cc3ccncc3)cc2O[C@@H]1CN(C)C(=O)C1CCCCC1,outcome,[1],inactive
same,outcome,[5],inactive
same,outcome,[2],inactive
same,outcome,[3],inactive
same,outcome,[6],inactive
same,max activity,[7],"-17.5% [at 1 µM, hits give low values]"
same,outcome,[8],inactive
same,outcome,[9],inactive
same,outcome,[10],inactive
O=C(NCc1ccco1)C1CCCN(S(=O)(=O)c2ccc(Br)cc2)C1 (stereo not given),outcome,[1],inactive
same,outcome,[2],inactive
same,outcome,[3],inactive
COc1ccc(C(=O)NC(=S)NNC(=O)c2c(-c3ccccc3)noc2C)cc1,outcome,[1],inactive
same,outcome,[3],inactive
CC(=O)/C=C/n1c(=S)oc2ccccc21,outcome,[4],inactive
O=C1C(=O)c2cccnc2-c2ncccc21,outcome,[4],inactive
C=C1C(=O)C23C(O)C1CCC2C12CCCC(C)(COC(C)=O)C1C(O)C3(O)OC2 (stereo not given),outcome,[4],inactive
COc1cccc(S(=O)(=O)NCC(=O)Nc2ccc(C(C)(C)C)cc2)c1,outcome,[1],inactive
same,outcome,[5],inactive
same,outcome,[3],inactive
Cc1ccc(S(=O)(=O)Nc2ccc3c(c2)C(=O)N([C@@H](C)CO)C[C@@H](C)[C@@H](CN(C)C)OCCCC[C@H](C)O3)cc1,outcome,[1],inactive
same,outcome,[5],inactive
same,outcome,[2],inactive
same,outcome,[3],inactive
same,outcome,[6],inactive
same,max activity,[7],"20.9% [at 0.26 µM, hits give low values]"
same,outcome,[8],inactive
same,outcome,[9],inactive
same,outcome,[10],inactive
COc1ccccc1NC(=O)c1nc(S(=O)(=O)Cc2ccccc2)ncc1Cl,outcome,[4],inactive
COc1ccc2c(COC(=O)CNC(=O)C34CC5CC(CC(C5)C3)C4)cc(=O)oc2c1,outcome,[1],inactive
same,outcome,[3],inactive
O=C(CCC(=O)c1ccccc1)NCCc1c[nH]c2ccccc12,outcome,[1],inactive
same,outcome,[2],inactive
same,outcome,[3],inactive
CNC[C@@H]1Oc2ccc(NC(=O)NC(C)C)cc2CC(=O)N([C@@H](C)CO)C[C@@H]1C,outcome,[1],inactive
same,outcome,[2],inactive
same,outcome,[3],inactive
same,outcome,[6],inactive
same,max activity,[7],"22.5% [at 0.5 µM, hits give low values]"
same,outcome,[8],inactive
same,outcome,[9],inactive
same,outcome,[10],inactive
N#C[C@H]1[C@H](c2ccc(C#CC3CCCC3)cc2)[C@@H](CO)N1C(=O)Nc1ccc(F)cc1,outcome,[4],inactive
same,outcome,[5],inactive
CC1CCN(c2ccc(-c3cccc(NC(=O)C(F)(F)F)c3)nn2)CC1,outcome,[4],inactive
same,outcome,[5],inactive
O=c1cc(-c2ccc(O)cc2)oc2ccc3ccccc3c12,outcome,[4],inactive
same,outcome,[5],inactive
COc1ccc(C2C(O)C(c3c[nH]c4ccccc34)=NN2C(=O)CCl)cc1 (stereo not given),outcome,[4],inactive
same,outcome,[5],inactive
C[C@H]1CN([C@@H](C)CO)C(=O)c2c(c3ccccc3n2C)-c2ccccc2CO[C@H]1CN(C)S(=O)(=O)c1ccc([N+](=O)[O-])cc1,outcome,[4],inactive
same,outcome,[5],inactive
Cc1cc(C)c2nc(C)cc(N/N=C/c3ccc(O)cc3)c2c1,outcome,[4],inactive
same,outcome,[5],inactive
CCN(CC)S(=O)(=O)c1cc([N+](=O)[O-])ccc1NNC(=O)Nc1ccc(Cl)c(Cl)c1,outcome,[4],inactive
same,outcome,[5],inactive
CN1CCN(CCCNC(=O)c2ccc(/C=C3\Oc4ccccc4N(Cc4ccc(Cl)cc4)C3=O)cc2)CC1,outcome,[4],inactive
same,outcome,[5],inactive
O=C(C#Cc1ccccc1)c1ccco1,outcome,[4],inactive
same,outcome,[5],inactive
O=c1c2ccccc2cnn1-c1nc2ccccc2[nH]1,outcome,[4],inactive
same,outcome,[5],inactive
CC(OC(=O)c1ccc(S(C)(=O)=O)c([N+](=O)[O-])c1)C(=O)NC1C2CC3CC(C2)CC1C3 (stereo not given),outcome,[4],inactive
same,outcome,[5],inactive
COc1ccc(-c2sc3ccccc3c2-c2ccc(OCCN(C)C)cc2)cc1,outcome,[4],inactive
same,outcome,[5],inactive
CCS(=O)(=O)c1ncc(Cl)c(C(=O)Nc2ccc(S(=O)(=O)N(C)c3ccccc3)cc2)n1,outcome,[4],inactive
same,outcome,[5],inactive
O=C(Nc1ccc2nc3n(c(=O)c2c1)CCCCC3)c1cc([N+](=O)[O-])ccc1F,outcome,[4],inactive
same,outcome,[5],inactive
C=CCOc1ccccc1CN(C(=O)CCl)c1ccc2c(c1)OCO2,outcome,[4],inactive
same,outcome,[5],inactive
COc1ccc(N(C(=O)CCl)C(C(=O)NCCc2ccccc2)c2cccs2)cc1Cl (stereo not given),outcome,[4],inactive
same,outcome,[5],inactive
COc1cccc(NC(=O)Nc2nc(-c3ccc(OC)c(OC)c3)cs2)c1,outcome,[4],inactive
same,outcome,[5],inactive
CN(C[C@H]1N[C@@H](CO)[C@@H]1c1ccc(-c2cccnc2)cc1)C(=O)c1ccccc1,outcome,[4],inactive
same,outcome,[5],inactive
Brc1ccc2nc(-c3ccc(CN4CCC(c5nc6ccccc6[nH]5)CC4)cc3)c(-c3ccccc3)nc2c1,outcome,[4],inactive
same,outcome,[5],inactive
COc1cc(/C=N/Nc2nc(Nc3ccc(C)cc3)nc(-n3nc(C)cc3C)n2)cc(OC)c1OC,outcome,[4],inactive
same,outcome,[5],inactive
Cc1cc(=O)n2c3c(c4c(cc13)c(CN(C)C)cc(=O)n4C)OC2,outcome,[4],inactive
same,outcome,[5],inactive
N#C[C@@H]1[C@H](c2ccc(C#CC3CCCC3)cc2)[C@H](CO)N1C(=O)Nc1ccc(F)cc1,outcome,[4],inactive
same,outcome,[5],inactive
Cc1ccc(-n2nc(C)c(NC(=O)CCl)c2C)cc1C,outcome,[4],inactive
same,outcome,[5],inactive
COC(=O)C1=C(C)N(Cc2ccc(C(F)(F)F)cc2)C(=NCc2ccccc2)NC1c1cccc(Cl)c1 (stereo not given),outcome,[4],inactive
same,outcome,[5],inactive
CC(=O)n1cc(N(C(=O)CCl)c2ccccc2)c2ccccc21,outcome,[4],inactive
same,outcome,[5],inactive
COc1ccc(C#Cc2ccc([C@H]3[C@@H](CO)N4CCCCN(C(=O)Nc5cccc(F)c5)C[C@H]34)cc2)cc1,outcome,[4],inactive
same,outcome,[5],inactive
CC[C@@H](C)[C@H](CNC)NC[C@@H](Cc1cccc2ccccc12)NCCc1cccc(C(F)(F)F)c1,outcome,[4],inactive
same,outcome,[5],inactive
O=c1c(Cl)c(Cl)cnn1-c1ccccc1,outcome,[4],inactive
same,outcome,[5],inactive
C[C@H](CO)N1C[C@H](C)[C@@H](CN(C)S(=O)(=O)c2ccc(F)cc2)OCCCC[C@H](C)Oc2ccc(NS(=O)(=O)c3ccc(Cl)cc3)cc2C1=O,outcome,[4],inactive
same,outcome,[5],inactive
COc1ccc(NC(=O)c2cc([N+](=O)[O-])ccc2O)cc1,outcome,[4],inactive
same,outcome,[5],inactive
C#Cc1cc(N2CCN(C(=O)c3ccoc3)CC2)n2nc(-c3cccc(Cl)c3)cc2n1,outcome,[4],inactive
same,outcome,[5],inactive
COc1ccccc1N(C(=O)CCl)c1cn(C(C)=O)c2ccccc12,outcome,[4],inactive
same,outcome,[5],inactive
CCS(=O)(=O)c1ncc(Cl)c(C(=O)Nc2ccc(C)cc2)n1,outcome,[4],inactive
same,outcome,[5],inactive
OC(CNCC(c1ccc(Cl)cc1Cl)c1c[nH]c2ccccc12)c1ccccc1 (stereo not given),outcome,[4],inactive
same,outcome,[5],inactive
OCC1OC(n2cnc3c(NCc4ccco4)ncnc32)C(O)C1O (stereo not given),outcome,[4],inactive
same,outcome,[5],inactive
COc1ccc(/C=N/Nc2cc(C)nc3ccc(Br)cc23)cc1,outcome,[4],inactive
same,outcome,[5],inactive
CCC[C@H](CN[C@@H](CNC)[C@H](C)CC)NCCc1cc(C(F)(F)F)cc(C(F)(F)F)c1,outcome,[4],inactive
same,outcome,[5],inactive
COc1ccc(N(C(=O)CCl)C(C(=O)NC2CCCCC2)c2cccnc2)cc1 (stereo not given),outcome,[4],inactive
same,outcome,[5],inactive
NC1=CC(=O)C(=O)c2cccnc21,outcome,[4],inactive
same,outcome,[5],inactive
same,AC35,[11],inactive
same,outcome,[3],inactive
COc1ccccc1-c1ccc(OCCCN2CCC(C(O)(c3ccccc3)c3ccccc3)CC2)cc1,outcome,[4],inactive
same,outcome,[5],inactive
same,outcome,[2],inactive
O=S(=O)(c1ccc2c(c1)C(=NO)c1cc(S(=O)(=O)N3CCCCC3)ccc1-2)N1CCCCC1,outcome,[4],inactive
same,outcome,[5],inactive
same,outcome,[2],inactive
COc1ccc(S(=O)(=O)/N=C2\C=C(Nc3ccc(O)cc3)C(=O)c3ccccc32)cc1,outcome,[4],inactive
same,outcome,[5],inactive
same,outcome,[2],inactive
COc1ccc(C#Cc2ccc([C@@H]3[C@H](CO)N4CCCCN(C(=O)Nc5cccc(F)c5)C[C@@H]34)cc2)cc1,outcome,[4],inactive
same,outcome,[5],inactive
same,outcome,[2],inactive
COc1cccc(/C=N/Nc2cc(C)nc(-c3ccccc3O)n2)c1O,outcome,[4],inactive
same,outcome,[5],inactive
same,outcome,[2],inactive
COc1cccc(/C=C2/Sc3ccc(C(=O)NCCN4CCCCCC4)cc3NC2=O)c1,outcome,[4],inactive
same,outcome,[5],inactive
same,outcome,[2],inactive
COC(=O)[C@@H]1Cc2c([nH]c3ccccc23)C(C)(C)N1C(=O)CCl,outcome,[4],inactive
same,outcome,[5],inactive
same,outcome,[2],inactive
O=C(OCc1ccccc1)N(CCCCN(CCCNCc1ccccc1)C(=O)OCc1ccccc1)CCCNCc1ccccc1,outcome,[4],inactive
same,outcome,[5],inactive
same,outcome,[2],inactive
Cc1ccc2c(CC(=O)OCC(=O)Nc3ccc(Cl)cn3)coc2c1,outcome,[4],inactive
same,outcome,[5],inactive
same,outcome,[2],inactive
O=C1C=CC(=O)c2c(O)c(N3CCN(CCOCCO)CC3)c(Br)c(O)c21,outcome,[4],inactive
same,outcome,[5],inactive
same,outcome,[2],inactive
C=C1CCc2c([nH]c3ccc(OCC(C)C)cc23)C1=O,outcome,[4],inactive
same,outcome,[5],inactive
same,outcome,[2],inactive
